Experimental findings from PubChem BioAssay are described below.

Assay [1] is described as follows: inhibitors of TNFa-induced NFkB p65 translocation, primary screen, imaging, HUVEC, MLSMR starter and 10KST1 sets (AID 438;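 active = inhibition above 20% together with a positive visual image hit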;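 also: compound added about 3h40 before a 20 min TNFalpha stimulation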;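 as to inhibition: signal is the nuclear over cytoplasmic p65 intensity ratio per well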). The following applies: HUVEC TNFa-induced p65 nuclear translocation; cell count: measured here: nuclei count (cytotoxicity indicator), at 2.08 µM unless noted; inhibition: at 2 µM, stronger effect = higher value unless noted.
Assay [2] in a line: endothelial E-selectin expression blockers – imaging, HUVEC, immunofluorescence, MLSMR starter and 10KST1 sets, primary screen (AID 487;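 active = visually confirmed hit in the image check and inhibition above 20%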;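 as to inhibition: signal is fraction of cell area covered by stained E-selectin grains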;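 as to nuclei count: 100% = median nuclei count of all wells on the same plate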). The following applies: HUVEC TNFalpha-induced E-selectin immunofluorescence imaging, at 2 µM; inhibition: stronger effect = higher value; nuclei count: measured here: cell number, toxicity.
Assay [3] is described as follows: Primary imaging screen for DUSP6 inhibitors that restore phospho-Erk in transfected HeLa cells, chemical complementation (AID 609).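 As to inhibition: phospho-Erk level distribution per well compared with pooled transfected vehicle control wells.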 The following applies: HeLa MKP-3 transfected, phospho-Erk imaging KS statistic, at 10 µM.
In assay [4] the target is Dual specificity protein phosphatase 6 (Homo sapiens) (UniProt Q16828). The description is as above. To be noted: HeLa MKP-3 transfected, phospho-Erk imaging KS statistic, at 10 µM, stronger effect = higher value.
The target of assay [5] is Voltage-gated potassium channel subunit beta-2 (Rattus norvegicus) (UniProt P62483). The assay can be described thus: inhibitors of rat Kvbeta2 reductase activity – biochemical, NADPH fluorescence, primary screen (AID 622;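 active = fluorescence slope higher than the sample average by over 3 SD, cut at about -0.22 in these data, passing the limit was not always enough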;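 also: slope of raw intensity against log time taken from 70 to 1610 s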). To be noted: recombinant KvBeta, 4-cyanobenzaldehyde reduction, at 10 µM, stronger effect = higher value.
Assay [6] has the same target. The assay can be described thus: enhancers of rat Kvbeta2 NADPH turnover – biochemical, NADPH fluorescence, primary screen (AID 623;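 active = NADPH fluorescence slope more negative than the mean of all samples by about 3 SD, 99.7% confidence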;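 also: fluorescence intensity change per second fitted from 20 to 320 s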). To be noted: Recombinant KvBeta, NADPH fluorescence decrease slope, 10 min; at 10 µM; stronger effect = lower value.
Assay [7] concerns the target Alpha-2C adrenergic receptor (Homo sapiens) (UniProt P18825). The assay can be described thus: compounds altering alpha2C-coupled GIRK flux – cell-based, HEK293 alpha2C/GIRK1/2, thallium flux, primary screen (AID 624;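 active = fluorescence slope after compound addition differing from the mean of all screened samples at 99.7% confidence, in either direction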;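 also: slope of fluorescence ratio to pre-addition baseline per second over 15 to 24 s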). To be noted: thallium flux BTC fluorescence, at 10 µM, actives lie on both sides.
Assay [8] in a line: inhibitors of larval lipid processing in zebrafish, primary screen, whole organism, PED6 fluorescence, gall bladder and intestine (AID 686;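 active = a full or partial loss of lipid-probe fluorescence in the fish gall bladder, intestine or both, judged by eye; inactive = no fluorescence loss, or compound toxic to the fish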;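 also: larvae 5 to 7 days old with five fish per well; signal comes from phospholipase A2 cleavage of quenched PED6 carried via bile; overnight exposure to compound and PED6 before scoring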). To be noted: Zebrafish larvae PED6 lipid processing, fluorescence scoring.
A short description of assay [9]: loss of swimming-algae plug formation – whole organism, Chlamydomonas reinhardtii, WT vs cilia-less mutant, absorbance, 96-well, primary screen (AID 463189;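 active = inhibition at or above 50% relative to wild type and mutant plate controls; inactive = inhibition below 50%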;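 also: 0% = wild type cc124 cells in DMSO and 100% = ciliumless bld1 mutant cells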). The following applies: Chlamydomonas reinhardtii gravitaxis, OD600 absorbance, 2 days; at 10 µM; stronger effect = higher value.
[10] abbreviates: measured here: cell density z-score.
Where [11] appears, read: measured here: nuclear c-Myc green intensity z-score.
[12] abbreviates: measured here: nuclear pErk red intensity z-score, stronger effect = higher value.

Active and inactive are the calls of the source.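 The calls were made as follows, unless noted: active = compounds giving at least 50% inhibition in the cell-based MKP-3 phosphatase rescue imaging test; inactive = the rest.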

Sequence of Voltage-gated potassium channel subunit beta-2 (Rattus norvegicus) (P62483 whole entry, looked up): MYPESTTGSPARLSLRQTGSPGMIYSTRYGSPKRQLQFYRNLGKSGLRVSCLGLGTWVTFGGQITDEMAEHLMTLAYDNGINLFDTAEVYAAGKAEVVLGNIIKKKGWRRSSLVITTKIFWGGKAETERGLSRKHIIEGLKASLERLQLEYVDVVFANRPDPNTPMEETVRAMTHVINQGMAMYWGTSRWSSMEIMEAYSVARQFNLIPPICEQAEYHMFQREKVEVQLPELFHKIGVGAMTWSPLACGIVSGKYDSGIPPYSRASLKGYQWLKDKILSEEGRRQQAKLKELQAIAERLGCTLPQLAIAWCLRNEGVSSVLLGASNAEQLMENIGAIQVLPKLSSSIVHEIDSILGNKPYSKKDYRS
Sequence of Dual specificity protein phosphatase 6 (Homo sapiens) (Q16828 whole entry, looked up): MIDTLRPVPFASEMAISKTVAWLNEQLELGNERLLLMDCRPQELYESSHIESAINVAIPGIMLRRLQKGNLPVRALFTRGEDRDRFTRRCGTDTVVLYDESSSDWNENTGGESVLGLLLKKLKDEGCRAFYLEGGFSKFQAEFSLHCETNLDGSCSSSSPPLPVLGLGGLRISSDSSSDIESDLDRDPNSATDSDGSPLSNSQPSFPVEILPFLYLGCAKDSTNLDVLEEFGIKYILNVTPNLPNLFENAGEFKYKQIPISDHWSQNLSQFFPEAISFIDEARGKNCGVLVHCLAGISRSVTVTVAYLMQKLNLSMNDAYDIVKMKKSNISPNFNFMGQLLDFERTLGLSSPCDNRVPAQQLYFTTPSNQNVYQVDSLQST
Sequence of Alpha-2C adrenergic receptor (Homo sapiens) (P18825 whole entry, looked up): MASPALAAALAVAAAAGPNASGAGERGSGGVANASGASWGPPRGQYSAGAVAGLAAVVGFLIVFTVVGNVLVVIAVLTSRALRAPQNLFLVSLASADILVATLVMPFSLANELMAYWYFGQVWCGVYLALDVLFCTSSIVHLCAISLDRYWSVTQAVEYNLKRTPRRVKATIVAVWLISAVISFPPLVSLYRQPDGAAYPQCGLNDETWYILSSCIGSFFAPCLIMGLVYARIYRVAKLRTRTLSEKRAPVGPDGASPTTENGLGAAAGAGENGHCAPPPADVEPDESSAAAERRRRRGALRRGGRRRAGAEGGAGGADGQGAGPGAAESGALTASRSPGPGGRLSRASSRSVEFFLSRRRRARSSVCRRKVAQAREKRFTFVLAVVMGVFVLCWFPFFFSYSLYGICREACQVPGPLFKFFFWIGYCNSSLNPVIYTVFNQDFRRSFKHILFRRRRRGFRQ

Broadly, the inhibition is the drop in the measured response relative to a control, in per cent. `O=c1[nH]c(=O)n(Cc2ccco2)c(O)c1C=NCc1ccc2c(c1)OCO2` registered a cell count in assay [1] of 562. Besides, the inhibition in [1] is -4.8% (inactive); in assay [2], 50.7% (inactive); in assay [4] it was -8.76% (inactive); in [9], 18.3% (inactive). The compound also had a nuclei count in assay [2] of 148%. Also, the z-score is -1.72 in assay [3] (setting [10]), -1.79 in assay [3] (setting [11]) and -0.396 in assay [3] (setting [12]). Besides, in assay [5], the fluorescence slope was -0.254 (inactive). Besides, the NADPH fluorescence slope in [6] is -1.2e-06 (inactive). In assay [7], the slope is 0.00624 (inactive). Further, the outcome in assay [8] was inactive.
`CC(=NCCO)c1c(O)n(C)c(=O)n(C)c1=O`: the cell count in assay [1] worked out at 608. Also, the inhibition in assay [1] was -15.1% (inactive); in assay [2], -3.1% (inactive); in assay [4], 31% (inactive); in assay [9] it was -8.68% (inactive). Also, the nuclei count in [2] stood at 90.8%. The values for the z-score in [3] (setting [10]), in [3] (setting [11]) and in assay [3] (setting [12]) were 2.05, -1.46 and -1.21, respectively. Moreover, the fluorescence slope in assay [5] was -0.432 (inactive). Moreover, the NADPH fluorescence slope in assay [6] is -4.7e-06 (inactive). In assay [7], the slope is 0.00689 (inactive). Further, in assay [8], the result was inactive.
Consider `CC(=C1C(=O)c2ccccc2C1=O)N1CCN(CCN=Cc2c(O)n(C)c(=O)n(C)c2=O)CC1`, for which the cell count in assay [1] is 584. Also, the inhibition in assay [1] was -2.8% (inactive); in assay [2] it was -90.4% (inactive); in [4], 1.98% (inactive); in [9] it was 18.5% (inactive). This compound also registered a nuclei count in assay [2] of 138%. The z-score was -0.147 in assay [3] (setting [10]), 0.321 in [3] (setting [11]) and 0.747 in [3] (setting [12]). For the same compound, in [5], the fluorescence slope was -0.482 (inactive). Also, the NADPH fluorescence slope in assay [6] is -2e-05 (inactive). The slope in assay [7] is 0.00537 (inactive). Also, in assay [8], the call was inactive.
For `CCC(=NCCN1CCCCC1)c1c(O)n(C)c(=O)n(C)c1=O`, the cell count in [1] was 605. Besides, the inhibition in assay [1] is 0.7% (inactive); in assay [2] it was -61.5% (inactive); in assay [4] it was 7.83% (inactive); in assay [9], 18% (inactive). Also, the nuclei count in [2] stood at 154%. Besides, the z-score in assay [3] (setting [10]) is 0.767; in assay [3] (setting [11]), -1.21; in assay [3] (setting [12]), 0.171. For the same compound, the fluorescence slope in assay [5] was -0.517 (inactive). In assay [6], the NADPH fluorescence slope is -3.9e-05 (inactive). Besides, the slope in assay [7] was 0.00466 (inactive). The compound was called inactive in assay [8].
The compound `COc1ccc(-n2c(SC)nc3ccccc3c2=O)cc1` yielded a cell count in assay [1] of 594. The inhibition was -3.7% (inactive) in assay [1], -93.7% (inactive) in assay [2], 4.25% (inactive) in assay [4] and 12.5% (inactive) in assay [9]. Besides, in assay [2], the nuclei count turned out to be 134%. Also, the z-score in [3] (setting [10]) was -0.0992; in assay [3] (setting [11]) it was -1.67; in assay [3] (setting [12]) it was -0.0859. In addition, the fluorescence slope in assay [5] was -0.492 (inactive). In addition, the NADPH fluorescence slope in assay [6] was -0.000141 (inactive). The slope in [7] was 0.00471 (inactive). Besides, the result in assay [8] was inactive.
`CCOC(C(=O)OCC(O)CN(CC)CC)(c1ccccc1)c1ccccc1` (stereo unspecified) had a cell count in [1] of 598. Besides, the inhibition in assay [1] is -12.4% (inactive); in [2], -341% (inactive); in [4], -5.89% (inactive); in [9], 19.6% (inactive). Further, the nuclei count in assay [2] came to 184%. The figures for the z-score in [3] (setting [10]), in [3] (setting [11]) and in assay [3] (setting [12]) were -0.241, -0.53 and 1.71, respectively. In addition, the fluorescence slope in [5] was -0.446 (inactive). For the same compound, in [6], the NADPH fluorescence slope is -0.000326 (inactive). In addition, the slope in [7] was 0.00508 (inactive). The compound was called inactive in assay [8].
For the compound `O=c1[nH]c(=O)n(-c2cccc(Cl)c2)c(O)c1C=NCCN1CCCCC1`, the cell count in [1] stood at 506. The inhibition is 1.5% (inactive) in assay [1], -67.4% (inactive) in [2], 15% (inactive) in assay [4] and -0.905% (inactive) in [9]. In addition, the nuclei count in assay [2] stood at 143%. Also, the z-score in [3] (setting [10]) is -0.817; in [3] (setting [11]) it was 1.06; in assay [3] (setting [12]) it was 1.7. Also, the fluorescence slope in assay [5] was -0.435 (inactive). For the same compound, the NADPH fluorescence slope in assay [6] is -5.4e-05 (inactive). For the same compound, the slope in [7] is 0.00582 (inactive). Moreover, in assay [8], the compound was called inactive.
